Rin1-Abl PPI inh: human Rin1-Abl interaction inhibition; inhibition, % at 7.35 µM; 360,000 tested, 0.4% active; AID 588664; TR-FRET Rin1/Abl binding, biochemical; P00519+Q13671; in the data active = inhibition above about 5%, passing the limit was not always enough
IDE cell activ: activators of human insulin-degrading enzyme in cells. P14735. HEK cells, FAbeta-B cleavage, fluorescence polarization; 0% vehicle, 100% cell-free pure enzyme wells. activation, % at 5.96 µM. 340,000 tested, 0.073% active;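 active = activation above the mean of all tested compounds plus 3 SD, set per screening campaign, cut at about 17% in these data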
IDE cell inh: inhibits human insulin-degrading enzyme in HEK cells. FAbetaB cleavage, fluorescence polarization. 320,000 tested, 0.41% active. P14735. inhibition, % at 5.59 µM;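 active = percent inhibition above the average of all tested compounds plus 3 SD, set per screening campaign, cut at about 16% in these data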;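 note: IDE supplied by intact live HEK cells; FP after avidin binding of uncleaved biotin substrate so inhibition keeps polarization high; 0% = DMSO wells and 100% = 60 µM reference IDE inhibitor Ii1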
E coli Lon inh: inhibitors of E. coli Lon protease; purified E. coli Lon protease, fluorescence polarization; 360,000 tested, 0.42% active; inhibition, % at 7.94 µM; P0A9M0; in the data active = inhibition above about 13%, passing the limit was not always enough;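 note: 0% = enzyme with probe and DMSO and 100% = no enzyme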
Target sequence (P0A9M0 whole entry, looked up): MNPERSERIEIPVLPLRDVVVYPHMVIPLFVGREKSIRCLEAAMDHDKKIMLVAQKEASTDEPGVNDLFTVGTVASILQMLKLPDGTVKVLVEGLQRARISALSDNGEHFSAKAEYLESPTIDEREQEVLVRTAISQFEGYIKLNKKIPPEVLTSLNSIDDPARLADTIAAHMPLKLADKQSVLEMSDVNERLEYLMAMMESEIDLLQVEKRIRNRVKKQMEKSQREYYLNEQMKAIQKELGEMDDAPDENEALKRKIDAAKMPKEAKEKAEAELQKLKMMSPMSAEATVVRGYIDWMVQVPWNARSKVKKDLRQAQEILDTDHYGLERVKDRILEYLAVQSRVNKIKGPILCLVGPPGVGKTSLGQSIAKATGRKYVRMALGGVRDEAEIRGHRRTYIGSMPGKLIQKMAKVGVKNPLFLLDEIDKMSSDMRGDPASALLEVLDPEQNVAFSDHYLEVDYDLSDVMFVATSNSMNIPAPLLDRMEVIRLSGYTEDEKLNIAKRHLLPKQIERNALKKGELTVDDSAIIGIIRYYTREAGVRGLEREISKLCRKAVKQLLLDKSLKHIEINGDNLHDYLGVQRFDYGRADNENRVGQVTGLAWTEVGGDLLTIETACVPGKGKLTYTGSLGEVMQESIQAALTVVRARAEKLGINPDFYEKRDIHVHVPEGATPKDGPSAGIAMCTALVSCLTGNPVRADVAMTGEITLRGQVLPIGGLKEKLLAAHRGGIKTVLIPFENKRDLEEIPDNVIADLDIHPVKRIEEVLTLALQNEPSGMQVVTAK
PKA-R2B activ: activators of human PKA-R2B complex; P22694+P31323; PKA-R2B holoenzyme dissociation, Cy5-IP20 fluorescence polarization; R2B truncated from residue 108, S112A mutant; 0% DMSO only, 100% 113 µM cGMP; activation, % at 11.4 µM; 340,000 tested, 0.079% active;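 active = activation above a cutoff set at the mean over all compounds plus 3 SD, cut at about 18% in these data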;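 note: higher means more holoenzyme dissociation and a rise in polarization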
PKA-R1A act: PKA-R1A complex activation | P00514+P68181 | PKA-R1A dissociation, Cy5-IP20 fluorescence polarization; scaled: DMSO 0%, 113 µM cGMP 100% | activation, % at 11.4 µM | 340,000 tested, 0.083% active | AID 504707;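 active = percent activation above the mean of all tested compounds plus 3 SD, cut at about 19% in these data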;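 note: higher means more PKAc released from R1A so a rise in polarization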
IDE inh confirm: confirmation of human insulin-degrading enzyme inhibitors in cells; 1,200 tested, 51% active; HEK cells, FAbetaB cleavage, fluorescence polarization; shares compounds with IDE cell inh; inhibition, % at 5.59 µM;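 active = mean inhibition across triplicate wells above the cutoff set by the earlier primary insulin-degrading enzyme screen, cut at about 16% in these data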;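 note: 0% = DMSO wells and 100% = 60 µM reference IDE inhibitor Ii1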
HEK293 tox: counter-screen for IDE inhibitors: cytotoxicity in HEK cells | shares compounds with IDE cell inh | HEK293 cytotoxicity, ATP luminescence | inhibition, % at 5.59 µM | 1,200 tested, 28% active | AID 449730; in the data active = inhibition above about 22%;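 note: 0% = vehicle wells and 100% = reference cytotoxic drug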
The depositor's hits bear a star. In the library only some 1.3% were active in any assay of this set; here they are far more common.

Results for Cc1ccc(Nc2cnn(C34CC5CC(CC(CC(=O)O)(C5)C3)C4)c(=O)c2Cl)cc1C ?
Rin1-Abl PPI inh: 1; IDE cell activ: -24; IDE cell inh: 32*; E coli Lon inh: 5; PKA-R2B activ: -10; PKA-R1A act: 1; IDE inh confirm: 25*; HEK293 tox: 9

What do the screens show for `COc1ccc(-n2nc(C(=O)NCC(=O)NCCCN3CCOCC3)c3ccccc3c2=O)cc1`?
Rin1-Abl PPI inh: -2; IDE cell activ: 2; IDE cell inh: 2; E coli Lon inh: -4; PKA-R2B activ: 1; PKA-R1A act: 0

How did CCCNC(=O)C1(C)CCCN(C(=O)c2ccccc2F)C1 (stereo unspecified) do in these assays?
Rin1-Abl PPI inh: -4; E coli Lon inh: 5

How did COc1cc2c(cc1OC)CN(CC(=O)Nc1cccc([N+](=O)[O-])c1)CC2 do in these assays?
Rin1-Abl PPI inh: -1; IDE cell activ: 3; IDE cell inh: -10; E coli Lon inh: 2; PKA-R2B activ: -7; PKA-R1A act: 0

How did CC(=O)c1ccc(C(=O)NC2CCCN(Cc3ccccc3F)C2)s1 (stereo unspecified) do in these assays?
Rin1-Abl PPI inh: -4; IDE cell activ: 3; IDE cell inh: 4; E coli Lon inh: -2; PKA-R2B activ: 8; PKA-R1A act: -11

How did Oc1c(Cl)cc(Cl)c2cccnc12 do in these assays?
Rin1-Abl PPI inh: 6; IDE cell activ: 2; E coli Lon inh: 3; PKA-R2B activ: -10; PKA-R1A act: 1

What do the screens show for `Cc1sc2ncnc(N3CCC(C(=O)NNC(=O)COc4ccc(Br)cc4)CC3)c2c1C`?
Rin1-Abl PPI inh: -4; IDE cell activ: -10; IDE cell inh: 22*; E coli Lon inh: -2; PKA-R2B activ: -1; PKA-R1A act: 1; IDE inh confirm: 13; HEK293 tox: 11

How did CC(NC(=O)Cc1ccc(NC2=NC3CS(=O)(=O)CC3S2)cc1)c1ccccc1 (stereo unspecified) do in these assays?
Rin1-Abl PPI inh: 3; IDE cell activ: -10; IDE cell inh: 8; E coli Lon inh: -5; PKA-R2B activ: 3; PKA-R1A act: -7

Results for CC(=O)Nc1nc2n(n1)C(c1ccc(F)cc1)C=C(c1ccccc1)N2 (stereo unspecified) ?
Rin1-Abl PPI inh: -6; IDE cell activ: 6; IDE cell inh: 6; E coli Lon inh: 10; PKA-R2B activ: -14; PKA-R1A act: 2

How did Cc1cc(N/N=C/c2ccc(F)cc2)nc(-n2nc(C)cc2C)n1 do in these assays?
Rin1-Abl PPI inh: -1; IDE cell inh: 11; E coli Lon inh: 3

What do the screens show for `CCn1cc(C(=O)OCC(=O)Nc2cccc(Cl)c2Cl)c(=O)c2ccc(C)nc21`?
Rin1-Abl PPI inh: -1; IDE cell inh: 4; E coli Lon inh: -1

How did CCc1sc(C(=O)Nc2nc(-c3ccccn3)cs2)cc1C do in these assays?
Rin1-Abl PPI inh: 0; IDE cell activ: -6; IDE cell inh: 19*; E coli Lon inh: 1; PKA-R2B activ: -6; PKA-R1A act: -9; IDE inh confirm: 6; HEK293 tox: 50*

How did C/C(=N/NC(=O)CN1CCN(Cc2ccccc2Cl)CC1)c1ccncc1 do in these assays?
Rin1-Abl PPI inh: 2; IDE cell activ: -22; IDE cell inh: 24*; E coli Lon inh: -8; PKA-R2B activ: 0; PKA-R1A act: -4; IDE inh confirm: 15; HEK293 tox: 7

How did Cc1ccc(-n2sc3ccccc3c2=O)cc1 do in these assays?
Rin1-Abl PPI inh: 1; IDE cell activ: -51; IDE cell inh: 97*; E coli Lon inh: 2; PKA-R2B activ: -4; PKA-R1A act: -12; IDE inh confirm: 32*; HEK293 tox: 99*

What do the screens show for `CCOCCCNC(=S)N1CCCN(c2nc3cc(C)c(C)cc3cc2C#N)CC1`?
Rin1-Abl PPI inh: -4; IDE cell activ: -9; IDE cell inh: 21*; E coli Lon inh: -1; PKA-R2B activ: -1; PKA-R1A act: -9; IDE inh confirm: 5; HEK293 tox: 17

How did CC(=O)NC1=NN(C(C)=O)C(C)(c2ccc(C)o2)S1 (stereo unspecified) do in these assays?
Rin1-Abl PPI inh: 0; IDE cell activ: 2; IDE cell inh: 6; E coli Lon inh: -4; PKA-R2B activ: -2; PKA-R1A act: -1

Results for CN(C)c1ccc(/C=C/C(=O)c2ccc3c(c2)OCO3)cc1 ?
Rin1-Abl PPI inh: -2; IDE cell activ: -97; IDE cell inh: 73*; E coli Lon inh: inactive; PKA-R2B activ: -2; PKA-R1A act: -6; IDE inh confirm: 119*; HEK293 tox: 10

What do the screens show for `CN(C)c1ccc(/C=C(/NC(=O)c2ccccc2)C(=O)NCCN2CCOCC2)cc1`?
Rin1-Abl PPI inh: -5; IDE cell activ: -1; IDE cell inh: 17*; E coli Lon inh: -260; PKA-R2B activ: -6; PKA-R1A act: 4; IDE inh confirm: 10; HEK293 tox: 6

How did CCc1nnc(NC(=O)CSc2nccn2-c2cccc(C)c2C)s1 do in these assays?
Rin1-Abl PPI inh: 3; IDE cell activ: 4; IDE cell inh: 1; E coli Lon inh: -7; PKA-R2B activ: 6; PKA-R1A act: 6

How did COc1ccc(-[n+]2c(C)cc(/C=C3\Sc4ccccc4N3C)cc2C)cc1 do in these assays?
Rin1-Abl PPI inh: -19; IDE cell activ: -65; IDE cell inh: 72*; E coli Lon inh: -185; PKA-R2B activ: 5; PKA-R1A act: 6; IDE inh confirm: 105*; HEK293 tox: 111*

How did Fc1ccc2[nH]c3c(NCc4ccccc4)ncnc3c2c1 do in these assays?
Rin1-Abl PPI inh: 2; IDE cell activ: -24; IDE cell inh: 88*; E coli Lon inh: 7; PKA-R2B activ: -2; PKA-R1A act: -8; IDE inh confirm: 67*; HEK293 tox: 59*

What do the screens show for `Cc1ccc2c(c1)CCCN2S(=O)(=O)c1cccc(C(=O)Nc2ccccc2C(=O)O)c1`?
Rin1-Abl PPI inh: 2; IDE cell activ: -83; IDE cell inh: 41*; E coli Lon inh: -3; PKA-R2B activ: 7; PKA-R1A act: 10; IDE inh confirm: 23*; HEK293 tox: 26*

How did COc1cc(/C=C2\SC(=S)N(CC(=O)O)C2=O)ccc1OC(=O)c1ccco1 do in these assays?
Rin1-Abl PPI inh: -2; IDE cell activ: -31; IDE cell inh: 24*; E coli Lon inh: -19; PKA-R2B activ: 1; PKA-R1A act: 6; IDE inh confirm: 107*; HEK293 tox: 5

Results for COc1cc(C(=O)OCC(=O)N2CCCCCC2)c([N+](=O)[O-])cc1OC ?
Rin1-Abl PPI inh: 3; IDE cell activ: -2; IDE cell inh: -6; E coli Lon inh: 5; PKA-R2B activ: 6; PKA-R1A act: -4

From PubChem
